From PubChem BioAssay
Shown is part of a subset that was picked to be rich in hits.
ROC1-CUL1 inh: inhibitors of human ROC1-CUL1 ubiquitin ligase activity. in vitro K48 di-Ub FRET, acceptor:donor ratio, 45 min. AID 1347404, 2020. inhibition, % at 10 µM. hit rate 0.6% among 140,000. E3 ubiquitin-protein ligase RBX1 (Homo sapiens) + Cullin-1 (Homo sapiens), P62877+Q13616; in the data active means inhibition above about 25%
Target sequence (P62877 whole entry, looked up): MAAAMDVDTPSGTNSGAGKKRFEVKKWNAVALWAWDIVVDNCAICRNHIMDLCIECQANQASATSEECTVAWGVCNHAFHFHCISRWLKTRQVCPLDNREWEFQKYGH
Target sequence (Q13616 whole entry, looked up): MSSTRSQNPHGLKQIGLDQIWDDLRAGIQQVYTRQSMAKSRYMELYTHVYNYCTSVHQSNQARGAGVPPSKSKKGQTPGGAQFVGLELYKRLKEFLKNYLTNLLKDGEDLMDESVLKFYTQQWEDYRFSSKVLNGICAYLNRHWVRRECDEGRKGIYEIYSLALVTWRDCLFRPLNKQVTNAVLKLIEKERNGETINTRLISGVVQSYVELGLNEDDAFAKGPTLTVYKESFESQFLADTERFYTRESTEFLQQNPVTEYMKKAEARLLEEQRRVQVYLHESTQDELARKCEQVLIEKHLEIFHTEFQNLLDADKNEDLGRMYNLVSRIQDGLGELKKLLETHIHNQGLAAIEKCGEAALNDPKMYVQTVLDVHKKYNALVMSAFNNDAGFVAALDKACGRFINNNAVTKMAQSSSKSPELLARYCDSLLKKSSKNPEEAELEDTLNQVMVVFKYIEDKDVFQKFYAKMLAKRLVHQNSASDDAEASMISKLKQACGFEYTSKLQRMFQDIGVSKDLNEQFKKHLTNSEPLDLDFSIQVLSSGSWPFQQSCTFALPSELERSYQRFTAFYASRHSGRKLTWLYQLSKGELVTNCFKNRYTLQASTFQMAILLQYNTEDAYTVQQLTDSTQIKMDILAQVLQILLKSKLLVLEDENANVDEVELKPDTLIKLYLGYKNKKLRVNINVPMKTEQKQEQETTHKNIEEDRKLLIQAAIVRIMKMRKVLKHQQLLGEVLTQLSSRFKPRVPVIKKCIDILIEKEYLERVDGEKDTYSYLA
The depositor's hits bear a star.

SMILES	ROC1-CUL1 inh
O=C(NC1=NN(c2c(Cl)cc(Cl)cc2Cl)C(=O)/C1=C/c1ccc(O)cc1)c1cccc([N+](=O)[O-])c1	59.6*
O=S(=O)(O)c1cccc2cc(O)ccc12	8.6
COc1ccc(C2C3=C(N=c4s/c(=C/c5ccc(OCc6cccc(C(=O)O)c6)c(OC)c5)c(=O)n42)c2ccccc2CC3)cc1 (stereo unspecified)	42.9*
COc1cc(CC2=NC(=O)N(CC(=O)Nc3ccc(C)cc3)C2=O)cc(Cl)c1OCc1cccc(C(=O)O)c1	45.3*
Brc1ccc(C#Cc2ccccc2)cc1	-2.6
O=C1NC(=O)N(c2ccccc2F)C(=O)/C1=C/c1cccn1-c1ccc(Br)cc1	2.4
O=C1C=CC(Br)=CC(C(=O)/C=C/c2ccc(Cl)cc2)C1=O (stereo unspecified)	0.7
COC(=O)c1ccc(C(=O)OC)c(NC(=O)CN(C)C)c1	50.8*
Fc1ccc(-c2noc3c2CN(Cc2ccnc4ccccc24)CC3)cc1F	-4.1
S=C(NCCc1ccccn1)c1ccccc1	5.6
CC1=NOC(=O)/C1=C/c1cccn1C	2.5
O=C1NN(c2cccc(Cl)c2)C(=O)/C1=C/c1ccc(Cl)cc1	63.6*
Nc1nc2cc(N)c(N)cc2s1	93.2*
FC(F)(F)c1cc(-c2cccs2)nc2sc3c(=S)nc[nH]c3c12	3.5
O=C1NC(=S)N(c2ccc(Br)cc2)C(=O)/C1=C/c1ccc(F)cc1	-0.4
Nc1c(Cl)cc2nn(-c3ccccc3)nc2c1Br	31.2*
O=C(NNC(=O)c1cc2cc(Br)ccc2oc1=O)c1ccncc1	5.4
CCOC(=O)C1=C(C)N=c2s/c(=C\c3cc(Cl)cc(Cl)c3O)c(=O)n2C1c1ccccc1Cl (stereo unspecified)	-28.9
C[N+]1(C)CCC(C2c3ccccc3CSc3sccc32)CC1 (stereo unspecified)	-3.2
O=C1/C(=C/c2ccc(O)c(O)c2)Oc2ccccc21	96.9*
N#C/C(=C\c1ccccc1)S(=O)(=O)c1ccccc1	0.2
CCOC(=O)N1CCC(NCc2cc(OC)ccc2OCC(O)CN(C)C)CC1 (stereo unspecified)	0.8
CCCCN1C(=O)C(=Cc2ccc(OCC)c(OC)c2)C(=O)N(CCCC)C1=S	1.1
Cc1cc(C)c2[nH]c(C(=O)NCC3CC(Cc4ccc(F)cc4)=NO3)c(C)c2c1 (stereo unspecified)	5.5
CCOc1ccc(CC2=NC(=S)N(c3ccc(C)c(C)c3)C2=O)c(OCC)c1	-6.4
SMILES	ROC1-CUL1 inh
Cc1ccc(-c2nn3c(N)c(C#N)nnc3c2Cl)cc1	94.1*
Cc1cccc(NC(=O)CN2C(=O)S/C(=C\c3cccn3-c3cccc(C(=O)O)c3)C2=O)c1	9.8
Cc1ccc(N2c3ccccc3Sc3ccccc32)cc1	-7.4
O=C(c1ccco1)N1CCN(Cc2cn[nH]c2-c2ccc3c(c2)OCO3)CC1	-4.3
CCCN1C(=O)/C(=C\c2cccn2-c2cccc(C(F)(F)F)c2)C(=O)N(c2ccccc2)C1=S	5.1
CCN1C(=O)N=C(Cc2ccc(N(CC)CC)cc2)C1=O	1.8
CC(C)=CCNS(=O)(=O)c1ccc(C)cc1	-14.6
COc1ccc(C(=O)Oc2c(Sc3ccc(C)cc3)c(C)nn2C(C)(C)C)cc1OC	-8.0
OC1c2ccccc2CSc2sccc21 (stereo unspecified)	49.2*
CCN(CC)c1ccc(C2c3c(nc(SC)[nH]c3=O)N=C3CC(C)(C)CC(=O)C32)cc1 (stereo unspecified)	-3.7
COc1cc(Br)c(Br)c(C=Nc2ccc(NC(=O)c3ccccc3Br)cc2)c1O	14.6
Cc1nc2c(nc1Cl)c(=O)n(C)c(=O)n2C	-5.2
CN1C(=O)C=C(c2ccccc2)CC1=O	98.6*
CCOc1ccc(/C=C2\SC(=Nc3ccc(F)cc3)NC2=O)cc1OC	4.9
Cc1ccccc1N1CCN(C2CCCN(C(=O)c3ccc4c(c3)no[n+]4[O-])C2)CC1 (stereo unspecified)	-2.1
O=C1NN(c2ccc(I)cc2)C(=O)/C1=C\c1cc(Br)ccc1O	28.9*
Cc1ccc(-c2[nH]nc3c2C(c2c(F)cccc2Cl)C(C#N)C(=N)O3)cc1C (stereo unspecified)	1.8
CCOC(=O)c1nn(-c2ccccc2C(=O)O)c(=O)c2c(N)sc(Br)c12	33.2*
CC(C)C(=O)Nc1cccc(C(=O)OCc2ccc(F)cc2)c1	-6.2
CC1=C(C)C2(O[C@@H](c3ccccc3)[C@H](c3ccccc3)O2)C1=O	-4.4
COc1cc(C=C2C(=O)NC(=O)NC2=O)cc(I)c1OC	-0.1
O=C(Nc1ccc2ccccc2c1)c1ccc(Cl)c([N+](=O)[O-])c1	-2.9
CCc1ccc(S(=O)(=O)n2nnc3ccccc32)cc1	26.1*
COc1ccc(/C=C2\C(=O)NN(c3cccc(Cl)c3)C2=O)cc1OC	-8.5
Cc1ccnc(NC(c2ccc3ccc(C)nc3c2O)c2c(Cl)cccc2Cl)c1 (stereo unspecified)	7.9
SMILES	ROC1-CUL1 inh
C=CCn1c(SCC(=O)Nc2cccc(C(F)(F)F)c2)nc2sc3c(c2c1=O)CCC3	-5.2
COc1cc(C=C2C(=O)NC(=S)NC2=O)c(Cl)cc1O	1.0
O=C(N/N=C/c1ccncc1)c1ccccc1Br	5.2
O=C(/C=C/c1ccco1)N(CCN1CCCCC1)CC1CCCN(C2CCCC2)C1 (stereo unspecified)	-5.5
COc1ccc(C(CC(=O)c2ccc(C)cc2)Sc2ccccc2NC(C)=O)cc1 (stereo unspecified)	-4.5
Cc1ccc(-n2c(-c3ccccc3)cc(/C=C3\C(=O)NC(=S)N(c4ccc(C)c(C)c4)C3=O)c2-c2ccccc2)cc1	5.1
COc1cc(C2c3c(n[nH]c3-c3ccc4c(c3)OCO4)OC(=N)C2C#N)cc(OC)c1OC (stereo unspecified)	-11.1
CN1C(=O)C(=Cc2cc(Br)c(N(C)C)o2)C(=O)N(C)C1=O	0.0
Cc1ccc(OC(=O)C2CCCCC2)c(C)c1	2.9
S=c1[nH]nc(-c2ccccc2)n1/N=C/c1cc(Br)c(I)o1	-6.3
Cc1cc(C)n(-c2ncc(-c3ccc(Br)cc3)s2)n1	-4.5
Clc1ccc2oc(-c3ccccc3Br)nc2c1	-8.1
CC(NC(=O)c1ccc(N2CCC(NCCCN3CCCC3=O)CC2)cc1)c1ccccc1 (stereo unspecified)	-1.1
CCCCc1ccc(NC(=O)/C=C/c2cnn(C)c2C)cc1	0.8
COc1ccc(N=C2SC(=Nc3ccccc3)C(=Nc3ccccc3)N2c2ccc(OC)cc2)cc1	3.2
Cc1c(C)n2c3c(=O)n(Cc4ccc(F)cc4)c(=O)n(C)c3nc2n1CCCN(C)C	-8.3
Cc1ccc(C2C3=C(CCCC3=O)OC(=N)C2C#N)c(C)c1 (stereo unspecified)	3.1
CCOc1ccc(/C=C2/SC(=Nc3ccccc3O)NC2=O)cc1	13.2
N#C/C(=C1\SCCN1c1ccccc1)c1nc2ncccc2[nH]1	-4.2
COc1cccc(/C=C2/C(=O)NC(=O)N(c3cc(C)cc(C)c3)C2=O)c1O	12.1
CC(=O)c1ccc(OCc2c(C)noc2C)cc1	3.6
CCC(c1ccccc1)c1n[nH]c2c1CN(C(=O)COc1cccnc1)CC2 (stereo unspecified)	-1.7
CCOc1cc(/C=C2\SC(=Nc3ccc(Cl)cc3)NC2=O)cc(Cl)c1OCC(=O)O	95.8*
